Test systems include NCI-H23 lung; NCI-H226 lung; NCI-H322M lung; HOP-62 NSCLC; NCI-H460 lung; HOP-92 NSCLC; NCI-H522 lung; A549/ATCC NSCLC; 786-0 renal; COLO 205 colon.
Experiment in all cases: NCI-60 one-dose screen, 48 h (100 = growth as untreated, 0 = no growth, -100 = all killed)
Conditions in all cases: 10 µM unless noted

Compounds without any hit were thinned out: in the full panel of roughly 83,000, 20% have a hit.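 In brief: 96-well plates, 48 h treatment, single concentration, percent growth endpoint.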 A number with no mark means an inactive call. The source made the active and inactive calls. The calls were made as follows: active = growth percent below 10; inactive = the rest.

Turning to `Nc1nc(=S)c2ncn(C3OC(COP(=O)(O)O)C(O)C3O)c2[nH]1` (stereo not given), the growth with NCI-H23 lung was 14.5%; in the assay on NCI-H226 lung it was 32.8%; in the assay with NCI-H322M lung, 53.2%; in the assay with HOP-62 NSCLC it was 20.1%; in the assay on NCI-H460 lung, 8.01% (active); in the assay with HOP-92 NSCLC, 33.4%. In addition, the growth with NCI-H522 lung was -3.01% (active); in the assay with A549/ATCC NSCLC, 32.9%; with 786-0 renal, 22.9%; with COLO 205 colon, 24.7%.

With `Cn1ccnc1C(=O)C(=O)Nc1ccc(CC(=O)Nc2ccccc2)cc1`, the growth was 104% in the assay with NCI-H23 lung; 96.4% in the assay on NCI-H226 lung; 102% with NCI-H322M lung; 107% in the assay with HOP-62 NSCLC; 102% with NCI-H460 lung; 103% in the assay with HOP-92 NSCLC. Further, the growth with NCI-H522 lung was 99.5%; with A549/ATCC NSCLC it was 108%; in the assay on 786-0 renal, 104%; in the assay with COLO 205 colon, 109%.

For the compound `CN1C(=O)N(C)C2Nn3c(s/c(=C\c4ccc(C(F)(F)F)cc4)c3=O)=NC21` (stereo not given), the growth is 99.4% in the assay with NCI-H23 lung; 96.3% with NCI-H226 lung; 101% in the assay with NCI-H322M lung; 115% with HOP-62 NSCLC; 107% with NCI-H460 lung; 110% in the assay with HOP-92 NSCLC. Also, the growth in the assay with NCI-H522 lung was 93.4%; in the assay on A549/ATCC NSCLC, 104%; in the assay on 786-0 renal, 105%; in the assay with COLO 205 colon, 118%.

Consider `O=S(=O)(NCCNc1cc(-c2c(-c3cccc(O)c3)nc3sccn23)ccn1)c1ccc(C(F)(F)F)cc1`, for which the growth in the assay on NCI-H23 lung was 51.9%; in the assay on NCI-H226 lung, 38.1%; in the assay with NCI-H322M lung, 61.5%; in the assay with HOP-62 NSCLC, 71.8%; with NCI-H460 lung, 21.1%; in the assay with HOP-92 NSCLC it was 61.9%. The growth in the assay on NCI-H522 lung was 38.1%; in the assay with A549/ATCC NSCLC, 28.6%; in the assay with 786-0 renal, 38.6%; in the assay with COLO 205 colon it was 42.6%.

Take `COc1ccc(-c2nc(SCC(C)C)nc(N/N=C\c3ccc(F)cc3)c2C#N)cc1`: the growth with NCI-H23 lung is 97.4%; in the assay with NCI-H226 lung it was 81.4%; with NCI-H322M lung it was 67.7%; in the assay on HOP-62 NSCLC it was 109%; in the assay with NCI-H460 lung, 25.7%; in the assay on HOP-92 NSCLC, 89.9%. Moreover, the growth in the assay with NCI-H522 lung is 107%; in the assay on A549/ATCC NSCLC, 69.9%; with 786-0 renal, 83%; in the assay with COLO 205 colon it was 94.8%.

Regarding `C#COc1cccc(Nc2ncnc3ncc(NC(=O)CCl)cc23)c1`, the growth was 32.9% [6.25 µM] in the assay on NCI-H23 lung; 43.8% [6.25 µM] with NCI-H226 lung; 59.4% [6.25 µM] in the assay with NCI-H322M lung; -2.06% [6.25 µM] (active) in the assay with HOP-62 NSCLC; -5.59% [6.25 µM] (active) with NCI-H460 lung; 59.5% [6.25 µM] with HOP-92 NSCLC. Besides, the growth is -79.2% [6.25 µM] (active) with NCI-H522 lung, 23% [6.25 µM] in the assay with A549/ATCC NSCLC, -69.6% [6.25 µM] (active) in the assay with 786-0 renal and -46.9% [6.25 µM] (active) in the assay with COLO 205 colon.

With `CCC(=C(c1ccc(OCCN2CCCC2)cc1)c1ccc(OCCN2CCCC2)cc1)c1ccc(Cl)cc1`, the growth was 77.1% in the assay with NCI-H23 lung; 105% in the assay with NCI-H226 lung; 20% with NCI-H322M lung; 60.2% in the assay with HOP-62 NSCLC; -86.9% (active) with NCI-H460 lung; 38.7% with HOP-92 NSCLC. Besides, the growth was 23.5% in the assay with NCI-H522 lung, -28% (active) in the assay with A549/ATCC NSCLC, -94.2% (active) with 786-0 renal and -64.8% (active) with COLO 205 colon.

On to `C=C(C)[C@@H]1CC[C@]2(C(=O)N3CCN(C)CC3)CC[C@]3(C)[C@H](CC[C@@H]4[C@@]5(C)CC(=C/c6ccncc6)/C(=N/O)C(C)(C)[C@@H]5CC[C@]43C)[C@@H]12`, for which the growth was 78.1% in the assay on NCI-H23 lung; 88.4% in the assay with NCI-H226 lung; 75.1% with NCI-H322M lung; 96.8% with HOP-62 NSCLC; 69.5% in the assay with NCI-H460 lung; 56.7% with HOP-92 NSCLC. Further, the growth in the assay on NCI-H522 lung is 69%; in the assay on A549/ATCC NSCLC, 73.9%; with 786-0 renal, 74.6%; with COLO 205 colon, 80.8%.

In the case of `CN(CCn1sc(=O)n(Cc2ccccc2)c1=O)Cc1ccc2c(Cl)cc(Cl)c(O)c2n1`, the growth in the assay on NCI-H23 lung is 50.1%; in the assay on NCI-H226 lung it was 61.9%; with NCI-H322M lung, 41%; with HOP-62 NSCLC, 25.2%; in the assay on NCI-H460 lung it was 19.8%; with HOP-92 NSCLC, 36%. The growth in the assay with NCI-H522 lung is 80.9%; with A549/ATCC NSCLC it was 32.6%; in the assay with 786-0 renal it was 37.6%; in the assay on COLO 205 colon, 93.7%.

With `COc1cc2c(c(OC)c1OC)CCC(c1cccc(C(=O)Nc3cccc(Br)c3)c1)O2` (stereo not given), the growth with NCI-H23 lung was 77.5%; with NCI-H226 lung it was 69.9%; with NCI-H322M lung, 50.9%; in the assay with HOP-62 NSCLC, 96.8%; in the assay with NCI-H460 lung it was 70.5%; in the assay on HOP-92 NSCLC it was 6.24% (active). Also, the growth in the assay on NCI-H522 lung was 48.8%; in the assay on A549/ATCC NSCLC, 64.5%; with 786-0 renal, 81%; in the assay on COLO 205 colon, 88.3%.

On to `CC(C)=CCC[C@](C)(O)[C@H]1CC[C@]2(C)[C@@H]1CC[C@@H]1[C@@]3(C)Cc4nccnc4C(C)(C)[C@@H]3CC[C@]12C`, for which the growth was 66.9% in the assay with NCI-H23 lung; 74.6% in the assay on NCI-H226 lung; 100% in the assay on NCI-H322M lung; 94.6% with HOP-62 NSCLC; 73.6% with NCI-H460 lung; 93.2% in the assay on HOP-92 NSCLC. Further, the growth with NCI-H522 lung is 62.8%; in the assay with A549/ATCC NSCLC, 46.3%; in the assay on 786-0 renal it was 78.6%; with COLO 205 colon it was 76.3%.

Consider `COc1ccc2cc(-c3ccc(NC(C)=O)c(=O)o3)ccc2c1`, for which the growth is 94.4% with NCI-H23 lung; 94.4% in the assay on NCI-H226 lung; 92.2% in the assay on NCI-H322M lung; 94.3% in the assay with HOP-62 NSCLC; 100% with NCI-H460 lung; 97.8% in the assay on HOP-92 NSCLC. Moreover, the growth was 78.8% in the assay on NCI-H522 lung, 87.5% in the assay with A549/ATCC NSCLC, 98.8% in the assay on 786-0 renal and 115% in the assay with COLO 205 colon.

Consider `COc1cc(-c2nc(SCCC(C)C)nc(Nc3ccccc3Cl)c2C#N)cc(OC)c1OC`, for which the growth in the assay with NCI-H23 lung is 101%; in the assay on NCI-H226 lung, 102%; in the assay on NCI-H322M lung it was 100%; in the assay with HOP-62 NSCLC, 110%; in the assay with NCI-H460 lung, 97.7%; in the assay with HOP-92 NSCLC it was 91%. Moreover, the growth is 84.5% with NCI-H522 lung, 92.1% in the assay on A549/ATCC NSCLC, 92.4% in the assay with 786-0 renal and 109% in the assay on COLO 205 colon.

The values above are taken from PubChem BioAssay (NCI).
